According to PMC7862700, “An all-to-all approach to the identification of sequence-specific readers for epigenetic DNA modifications on cytosine”:

Tests used:
Assay in all cases: DAPPL (digital affinity profiling via proximity ligation, sequencing); 10 mM Tris-HCl pH 7.5, 50 mM NaCl, 1 mM DTT, 4% glycerol, room temperature, 30 min; GST-TFs on glutathione beads, 16-mer random dsDNA library, 0.1% formaldehyde crosslink after washing; high values mean tight binding
Settings in all cases: protein: recombinant; tags: N-terminal GST; dsDNA, one strand shown
FLI1 = target: T1, FLI1 (Homo sapiens, UniProt Q01543 1-452)
T1 sequence: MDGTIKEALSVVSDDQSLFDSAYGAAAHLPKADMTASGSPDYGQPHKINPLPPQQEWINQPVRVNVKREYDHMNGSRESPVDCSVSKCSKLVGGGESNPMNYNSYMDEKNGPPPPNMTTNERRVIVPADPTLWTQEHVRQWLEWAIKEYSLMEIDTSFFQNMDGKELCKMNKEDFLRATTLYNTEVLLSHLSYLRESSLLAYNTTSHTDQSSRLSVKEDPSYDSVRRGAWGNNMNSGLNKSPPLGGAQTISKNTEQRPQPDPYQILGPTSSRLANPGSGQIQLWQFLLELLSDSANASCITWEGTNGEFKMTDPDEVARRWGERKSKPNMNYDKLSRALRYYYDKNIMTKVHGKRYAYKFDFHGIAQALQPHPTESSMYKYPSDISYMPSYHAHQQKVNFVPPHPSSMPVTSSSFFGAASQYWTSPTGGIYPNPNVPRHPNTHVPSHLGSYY
Method in brief: (§1)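 Human transcription factors carrying a GST fusion were produced in yeast, bound to glutathione beads, tagged with DNA barcodes and pooled together with a tag-only sample. Each pool was held with 200 nmole of a random double-stranded 16-mer DNA library in Tris/NaCl/DTT/glycerol buffer for 30 min at room temperature, then washed, crosslinked in 0.1% formaldehyde, proximity-ligated with BsaI/T4 ligase (1 h, 37 °C), PCR-amplified and sequenced on an Illumina NextSeq500. Binding signal is the read frequency of each hexamer for a given factor divided by its frequency in the tag-only sample.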

ELK1 = target: T2, ELK1 (Homo sapiens, UniProt P19419 1-428)
T2 sequence: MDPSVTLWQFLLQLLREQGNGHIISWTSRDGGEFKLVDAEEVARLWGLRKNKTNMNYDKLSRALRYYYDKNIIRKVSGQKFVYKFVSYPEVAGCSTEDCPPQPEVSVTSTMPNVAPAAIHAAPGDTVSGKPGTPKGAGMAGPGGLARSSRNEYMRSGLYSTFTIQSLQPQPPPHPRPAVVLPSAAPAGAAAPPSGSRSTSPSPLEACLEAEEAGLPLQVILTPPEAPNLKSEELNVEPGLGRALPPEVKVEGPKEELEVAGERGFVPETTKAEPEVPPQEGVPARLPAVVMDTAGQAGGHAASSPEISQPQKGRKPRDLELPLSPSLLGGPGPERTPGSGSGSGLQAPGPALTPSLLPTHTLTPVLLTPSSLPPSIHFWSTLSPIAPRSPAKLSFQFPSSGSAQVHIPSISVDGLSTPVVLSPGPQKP
Method in brief: as §1

GABPA = target: T3, GABPA (Homo sapiens, UniProt Q06546 1-454)
T3 sequence: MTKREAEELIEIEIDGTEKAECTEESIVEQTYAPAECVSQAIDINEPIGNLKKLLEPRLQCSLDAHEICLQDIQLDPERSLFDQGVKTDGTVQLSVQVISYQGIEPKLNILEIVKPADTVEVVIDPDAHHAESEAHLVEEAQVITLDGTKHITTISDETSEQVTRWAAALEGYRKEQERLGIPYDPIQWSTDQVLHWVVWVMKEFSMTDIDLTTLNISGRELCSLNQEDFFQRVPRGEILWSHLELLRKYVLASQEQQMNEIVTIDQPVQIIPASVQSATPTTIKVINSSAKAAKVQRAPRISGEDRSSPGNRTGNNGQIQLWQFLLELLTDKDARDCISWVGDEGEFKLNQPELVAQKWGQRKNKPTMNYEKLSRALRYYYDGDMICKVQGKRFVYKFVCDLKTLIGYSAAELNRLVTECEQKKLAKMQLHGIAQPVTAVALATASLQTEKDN
Method in brief: as §1

ERG = target: T4, ERG (Homo sapiens, UniProt P11308 1-479)
T4 sequence: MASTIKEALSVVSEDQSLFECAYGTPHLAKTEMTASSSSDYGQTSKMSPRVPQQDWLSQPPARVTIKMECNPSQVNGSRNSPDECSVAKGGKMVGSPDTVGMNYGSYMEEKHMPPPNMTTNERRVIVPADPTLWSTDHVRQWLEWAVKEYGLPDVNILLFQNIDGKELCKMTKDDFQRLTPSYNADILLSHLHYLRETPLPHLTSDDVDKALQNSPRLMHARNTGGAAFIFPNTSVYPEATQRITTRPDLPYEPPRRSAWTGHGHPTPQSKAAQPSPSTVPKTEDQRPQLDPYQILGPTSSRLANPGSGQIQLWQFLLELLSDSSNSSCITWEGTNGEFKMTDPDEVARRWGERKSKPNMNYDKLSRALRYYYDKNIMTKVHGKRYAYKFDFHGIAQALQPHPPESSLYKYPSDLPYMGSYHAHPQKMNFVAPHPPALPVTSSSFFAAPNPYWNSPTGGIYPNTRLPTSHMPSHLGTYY
Method in brief: as §1

ELF1 = ELF1 (Homo sapiens, UniProt P32519 1-619)
Method in brief: as §1

EHF = target: T5, EHF (Homo sapiens, UniProt Q9NZC4 1-300)
T5 sequence: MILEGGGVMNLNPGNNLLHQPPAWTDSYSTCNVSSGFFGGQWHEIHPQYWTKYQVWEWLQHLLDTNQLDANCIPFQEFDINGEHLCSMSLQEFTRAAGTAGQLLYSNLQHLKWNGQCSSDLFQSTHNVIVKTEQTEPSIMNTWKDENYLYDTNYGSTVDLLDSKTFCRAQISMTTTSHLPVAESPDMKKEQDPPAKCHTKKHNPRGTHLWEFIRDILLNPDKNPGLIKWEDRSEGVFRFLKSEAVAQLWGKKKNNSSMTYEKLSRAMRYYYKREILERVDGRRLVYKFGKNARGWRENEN
Method in brief: as §1

SPI1 = SPI1 (Homo sapiens, UniProt P17947 1-270)
Method in brief: as §1

SPIB = SPIB (Homo sapiens, UniProt Q01892 1-262)
Method in brief: as §1

ELK3 = target: T6, ELK3 (Homo sapiens, UniProt P41970 1-407)
T6 sequence: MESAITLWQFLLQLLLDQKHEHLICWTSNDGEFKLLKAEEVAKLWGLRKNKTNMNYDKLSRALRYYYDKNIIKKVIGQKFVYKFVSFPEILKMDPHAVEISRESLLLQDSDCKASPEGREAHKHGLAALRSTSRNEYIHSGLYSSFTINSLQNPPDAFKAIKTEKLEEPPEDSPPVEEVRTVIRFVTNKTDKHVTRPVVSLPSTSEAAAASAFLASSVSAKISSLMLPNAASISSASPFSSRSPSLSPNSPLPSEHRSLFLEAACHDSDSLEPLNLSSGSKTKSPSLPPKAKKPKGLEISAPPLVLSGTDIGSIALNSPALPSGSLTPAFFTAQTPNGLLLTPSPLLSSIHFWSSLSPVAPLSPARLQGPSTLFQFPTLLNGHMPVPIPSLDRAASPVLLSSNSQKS
Method in brief: as §1

Chain of ELF1 (P32519 whole entry): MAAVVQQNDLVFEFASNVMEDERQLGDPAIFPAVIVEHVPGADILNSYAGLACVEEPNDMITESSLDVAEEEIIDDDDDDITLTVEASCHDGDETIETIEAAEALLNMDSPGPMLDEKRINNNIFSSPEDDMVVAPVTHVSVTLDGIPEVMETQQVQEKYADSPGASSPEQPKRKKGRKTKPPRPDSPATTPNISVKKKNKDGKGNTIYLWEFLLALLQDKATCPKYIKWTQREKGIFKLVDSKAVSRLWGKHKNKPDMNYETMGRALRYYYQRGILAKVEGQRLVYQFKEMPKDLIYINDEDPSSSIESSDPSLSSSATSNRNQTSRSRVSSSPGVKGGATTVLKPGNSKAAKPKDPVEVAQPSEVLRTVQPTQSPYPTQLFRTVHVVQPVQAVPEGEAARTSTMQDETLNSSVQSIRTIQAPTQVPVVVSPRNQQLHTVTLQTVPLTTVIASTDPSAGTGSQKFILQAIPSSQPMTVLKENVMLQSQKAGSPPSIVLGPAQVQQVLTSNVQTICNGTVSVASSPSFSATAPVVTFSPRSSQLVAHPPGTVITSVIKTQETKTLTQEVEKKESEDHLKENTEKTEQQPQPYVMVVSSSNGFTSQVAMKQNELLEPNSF
Chain of SPIB (Q01892 whole entry): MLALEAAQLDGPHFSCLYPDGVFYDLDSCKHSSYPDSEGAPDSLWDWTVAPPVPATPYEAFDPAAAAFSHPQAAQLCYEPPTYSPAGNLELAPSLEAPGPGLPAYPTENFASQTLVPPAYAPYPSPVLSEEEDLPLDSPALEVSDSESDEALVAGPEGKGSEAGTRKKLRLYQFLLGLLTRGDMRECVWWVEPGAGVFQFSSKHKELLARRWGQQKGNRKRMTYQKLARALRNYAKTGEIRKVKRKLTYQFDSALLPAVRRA

## GTTGCA
FLI1
  binding signal: 1.25 fold enrichment (6-mer frequency, TF over GST control)
ELK1
  binding signal: 1.15 fold enrichment (6-mer frequency, TF over GST control)
GABPA
  binding signal: 1.16 fold enrichment (6-mer frequency, TF over GST control)
ERG
  binding signal: 1.01 fold enrichment (6-mer frequency, TF over GST control)
ELF1
  binding signal: 1.14 fold enrichment (6-mer frequency, TF over GST control)
EHF
  binding signal: 1.2 fold enrichment (6-mer frequency, TF over GST control)
SPI1
  binding signal: 1.15 fold enrichment (6-mer frequency, TF over GST control)
SPIB
  binding signal: 1.1 fold enrichment (6-mer frequency, TF over GST control)
ELK3
  binding signal: 1.25 fold enrichment (6-mer frequency, TF over GST control)

## CCGCCG
FLI1
  binding signal: 1.29 fold enrichment (6-mer frequency, TF over GST control)
ELK1
  binding signal: 1.4 fold enrichment (6-mer frequency, TF over GST control)
GABPA
  binding signal: 1.41 fold enrichment (6-mer frequency, TF over GST control)
ERG
  binding signal: 1.37 fold enrichment (6-mer frequency, TF over GST control)
ELF1
  binding signal: 1.26 fold enrichment (6-mer frequency, TF over GST control)
EHF
  binding signal: 1.34 fold enrichment (6-mer frequency, TF over GST control)
SPI1
  binding signal: 1.27 fold enrichment (6-mer frequency, TF over GST control)
SPIB
  binding signal: 1.16 fold enrichment (6-mer frequency, TF over GST control)
ELK3
  binding signal: 1.26 fold enrichment (6-mer frequency, TF over GST control)

## TTCATA
FLI1
  binding signal: 1.17 fold enrichment (6-mer frequency, TF over GST control)
ELK1
  binding signal: 1.16 fold enrichment (6-mer frequency, TF over GST control)
GABPA
  binding signal: 1.18 fold enrichment (6-mer frequency, TF over GST control)
ERG
  binding signal: 1.11 fold enrichment (6-mer frequency, TF over GST control)
ELF1
  binding signal: 1.19 fold enrichment (6-mer frequency, TF over GST control)
EHF
  binding signal: 1.18 fold enrichment (6-mer frequency, TF over GST control)
SPI1
  binding signal: 1.18 fold enrichment (6-mer frequency, TF over GST control)
SPIB
  binding signal: 1.23 fold enrichment (6-mer frequency, TF over GST control)
ELK3
  binding signal: 1.16 fold enrichment (6-mer frequency, TF over GST control)

## GATCCC
FLI1
  binding signal: 1.16 fold enrichment (6-mer frequency, TF over GST control)
ELK1
  binding signal: 1.16 fold enrichment (6-mer frequency, TF over GST control)
GABPA
  binding signal: 1.15 fold enrichment (6-mer frequency, TF over GST control)
ERG
  binding signal: 1.23 fold enrichment (6-mer frequency, TF over GST control)
ELF1
  binding signal: 1.27 fold enrichment (6-mer frequency, TF over GST control)
EHF
  binding signal: 1.17 fold enrichment (6-mer frequency, TF over GST control)
SPI1
  binding signal: 1.11 fold enrichment (6-mer frequency, TF over GST control)
SPIB
  binding signal: 1.17 fold enrichment (6-mer frequency, TF over GST control)
ELK3
  binding signal: 1.14 fold enrichment (6-mer frequency, TF over GST control)

## GAAGTG
FLI1
  binding signal: 1.46 fold enrichment (6-mer frequency, TF over GST control)
ELK1
  binding signal: 1.7 fold enrichment (6-mer frequency, TF over GST control)
GABPA
  binding signal: 1.49 fold enrichment (6-mer frequency, TF over GST control)
ERG
  binding signal: 1.87 fold enrichment (6-mer frequency, TF over GST control)
ELF1
  binding signal: 1.52 fold enrichment (6-mer frequency, TF over GST control)
EHF
  binding signal: 1.71 fold enrichment (6-mer frequency, TF over GST control)
SPI1
  binding signal: 2.8 fold enrichment (6-mer frequency, TF over GST control)
SPIB
  binding signal: 1.61 fold enrichment (6-mer frequency, TF over GST control)
ELK3
  binding signal: 1.75 fold enrichment (6-mer frequency, TF over GST control)

## GCGGAA
FLI1
  binding signal: 1.37 fold enrichment (6-mer frequency, TF over GST control)
ELK1
  binding signal: 1.33 fold enrichment (6-mer frequency, TF over GST control)
GABPA
  binding signal: 1.29 fold enrichment (6-mer frequency, TF over GST control)
ERG
  binding signal: 1.46 fold enrichment (6-mer frequency, TF over GST control)
ELF1
  binding signal: 1.28 fold enrichment (6-mer frequency, TF over GST control)
EHF
  binding signal: 1.52 fold enrichment (6-mer frequency, TF over GST control)
SPI1
  binding signal: 2.18 fold enrichment (6-mer frequency, TF over GST control)
SPIB
  binding signal: 1.49 fold enrichment (6-mer frequency, TF over GST control)
ELK3
  binding signal: 1.37 fold enrichment (6-mer frequency, TF over GST control)

## GTCCTT
FLI1
  binding signal: 1.16 fold enrichment (6-mer frequency, TF over GST control)
ELK1
  binding signal: 1.2 fold enrichment (6-mer frequency, TF over GST control)
GABPA
  binding signal: 1.28 fold enrichment (6-mer frequency, TF over GST control)
ERG
  binding signal: 1.22 fold enrichment (6-mer frequency, TF over GST control)
ELF1
  binding signal: 1.26 fold enrichment (6-mer frequency, TF over GST control)
EHF
  binding signal: 1.28 fold enrichment (6-mer frequency, TF over GST control)
SPI1
  binding signal: 1.29 fold enrichment (6-mer frequency, TF over GST control)
SPIB
  binding signal: 1.34 fold enrichment (6-mer frequency, TF over GST control)
ELK3
  binding signal: 1.25 fold enrichment (6-mer frequency, TF over GST control)

## ATCACA
FLI1
  binding signal: 1.06 fold enrichment (6-mer frequency, TF over GST control)
ELK1
  binding signal: 1.09 fold enrichment (6-mer frequency, TF over GST control)
GABPA
  binding signal: 1.11 fold enrichment (6-mer frequency, TF over GST control)
ERG
  binding signal: 1.02 fold enrichment (6-mer frequency, TF over GST control)
ELF1
  binding signal: 1.13 fold enrichment (6-mer frequency, TF over GST control)
EHF
  binding signal: 1.04 fold enrichment (6-mer frequency, TF over GST control)
SPI1
  binding signal: 1.06 fold enrichment (6-mer frequency, TF over GST control)
SPIB
  binding signal: 1.02 fold enrichment (6-mer frequency, TF over GST control)
ELK3
  binding signal: 1.13 fold enrichment (6-mer frequency, TF over GST control)
